# According to PubChem BioAssay:
# Target: Follistatin-related protein 3 (Homo sapiens) (UniProt O95633)
# Assay: compounds binding follistatin-related protein 3 – biochemical, small-molecule microarray, 635 nm fluorescence, primary screen (AID 1105);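 also: score merges emission near 667 nm and signal to noise per printed spot across three slides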
# Conditions: FSTL3 binding, higher = more signal
# Sequence of Follistatin-related protein 3 (Homo sapiens) (O95633 whole entry, looked up): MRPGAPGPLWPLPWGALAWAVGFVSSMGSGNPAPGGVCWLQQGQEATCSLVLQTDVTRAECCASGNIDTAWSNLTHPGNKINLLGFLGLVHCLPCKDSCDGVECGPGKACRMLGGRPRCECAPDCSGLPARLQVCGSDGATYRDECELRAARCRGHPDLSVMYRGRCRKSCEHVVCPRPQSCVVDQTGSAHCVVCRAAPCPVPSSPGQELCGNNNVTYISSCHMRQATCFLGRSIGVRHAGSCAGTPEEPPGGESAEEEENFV
row,SMILES,composite z-score
1,COC(=O)[C@H]1N=C(c2ccc(OCCCO)cc2)O[C@H]1c1ccccc1CN=[N+]=[N-],-0.605
2,C[N+](C)(C)CCCCNC(=O)[C@H]1C[C@H]2C(=O)NCC(=O)N2[C@H]1c1ccc(O)cc1,1.44
3,CN(C)CCCCCCNC(=O)[C@@H]1C[C@@H]2C(=O)NCC(=O)N2[C@@H]1c1ccc(O)cc1,1.46
4,COc1ccc(C#Cc2ccc3c(c2)[C@]2(C(=O)N3)[C@H](c3ccc(OCCO)cc3)N3[C@H](c4ccccc4)[C@H](c4ccccc4)OC(=O)[C@H]3[C@@H]2C(=O)N2CCN(c3ncccn3)CC2)cc1,0.602
5,[N-]=[N+]=NCc1ccccc1[C@H]1OC(c2ccc(OCCCO)cc2)=N[C@@]1(Cc1ccccc1)C(N)=O,0.546
6,C#CCOC(=O)N[C@H](C=CCCCC)c1ccccc1,-0.484
7,COc1cccc(C[C@H]2C[C@@H](CO[Si](C(C)C)(C(C)C)C(C)C)N3C(=O)[C@]4(C(C)=O)O[C@]23[C@H]2C(=O)N(C)C(=O)[C@H]24)c1,1.09
8,C=C(COC)/C(=C/C[C@@H](OC(=O)c1ccncc1)c1cccc(OCCO)c1)c1cc(C(=O)OC)ccc1OC,0.902
9,C[N+](C)(C)CCCC[C@@H]1NC(=O)[C@@H]2C[C@H](C(=O)NCCCCCNC(=O)CS)[C@H](c3cccc(OCCO)c3)N2C1=O,-0.19
10,CCCCCCCCCCC(O)C1C=CC2C(=O)NC(=O)C2N1Nc1ccccn1 (stereo unspecified),-0.448
11,CCOC(=O)C[C@H]1[C@H](OC(=O)c2ccc(C(=O)c3ccccc3)cc2)[C@@H](NC(=O)C2CCCCC2)c2cc(OCCCO)ccc2N1C(=O)Cc1ccc(OC)cc1,0.459
12,COc1ccc([Si](C)(C)[C@@H]2[C@@H](CCO)O[C@]3(C(=O)N(Cc4ccc(N5C(=O)c6ccccc6Oc6ccccc65)cc4)c4ccccc43)[C@H]2C)cc1,-0.644
13,O=C1O[C@@H](c2ccccc2)[C@@H](c2ccccc2)N2[C@@H](c3ccc(O)cc3)[C@]3(C(=O)Nc4ccc(C#CC5(O)CCCCCC5)cc43)[C@@H](C(=O)N3CCN(c4ncccn4)CC3)[C@H]12,0.639
14,COCCCNC(=O)[C@@]1(C)c2ccccc2C(=O)N(c2ccc(C)cn2)[C@H]1c1ccc(CO)cc1,-0.551
15,COc1ccc([Si](C)(C)[C@H]2[C@H](CCO)O[C@@]3(C(=O)N(Cc4cccc(N5CCOC5=O)c4)c4ccccc43)[C@@H]2C)cc1,0.493
16,O=C(N1CCOCC1)[C@@]1(CCS(=O)(=O)c2ccccc2)COC(c2ccc(OCCCO)cc2)=N1,-0.827
17,COCCOC(=O)N1C(=O)[C@@]2(c3cc(C#Cc4ccc(OC)cc4)ccc31)[C@H](C(N)=O)[C@H]1C(=O)O[C@H](c3ccccc3)[C@H](c3ccccc3)N1[C@@H]2c1ccc(OCCO)cc1,1.34
18,C=C[C@H](C)[C@H](OC(=O)Nc1ccc(SC)cc1)c1ccc(O)c2ccccc12,0.284

row,SMILES,composite z-score
1,C=C(CCCC)/C(=C/C[C@H](OC(=O)c1ccncc1)c1ccc(CO)o1)c1cc(C(=O)OC)ccc1OC,0.928
2,CN1C(=O)C2C=CC(C(O)c3cccc4ccccc34)N(NC(=O)OC(C)(C)C)C2C1=O (stereo unspecified),0.85
3,COc1cc2c(cc1OC)CN(C(=O)[C@@H]1[C@H]3C(=O)O[C@H](c4ccccc4)[C@H](c4ccccc4)N3[C@H](c3ccc(OCCO)cc3)[C@@]13C(=O)Nc1ccc(C#CCCO)cc13)CC2,1.23
4,NCCCCCCNC(=O)[C@H]1C[C@H]2C(=O)N3CCC[C@H]3C(=O)N2[C@H]1c1ccc(O)cc1,0.747
5,C[C@H]1NC(=O)C([C@@H](C)OCc2ccccc2)NC(=O)[C@@]23C(=O)N[C@@H](Cc4ccccc4)C2[C@H](C)[C@@]2(C)O[C@H]2C3/C=C/CC/C=C/CNC1=O (stereo partly specified),0.575
6,O=C1O[C@@H](c2ccccc2)[C@@H](c2ccccc2)N2[C@@H](c3ccc(O)cc3)[C@]3(C(=O)Nc4ccc(C#CC5=CCCCC5)cc43)[C@@H](C(=O)Nc3nc4ccccc4s3)[C@H]12,1.31
7,CC(C)(C)N1CC=CC23O[C@@H]4C=CCCOC(=O)C4[C@H]2C(=O)N(CCCO)[C@@H]3C1=O (stereo partly specified),-0.788
8,CN(C)CCCCNC(=O)[C@H]1C[C@H]2C(=O)N[C@@H](CCCC[N+](C)(C)C)C(=O)N2[C@H]1c1cccc(OCCO)c1,0.738
9,CCCCC(CC)C(O)C1C=CC2C(=O)NC(=O)C2N1Nc1ccccn1 (stereo unspecified),0.768
10,C[N+](C)(C)CCCCCCNC(=O)[C@@H]1C[C@@H]2C(=O)NCC(=O)N2[C@@H]1c1cccc(OCCO)c1,1.44
11,CCCCC=C[C@@H](NC(=O)CCc1ccccc1)c1ccccc1,0.188
12,C[N+](C)(C)CCCCCCNC(=O)[C@H]1C[C@H]2C(=O)N3CCC[C@H]3C(=O)N2[C@H]1c1cccc(OCCO)c1,1.3
13,COc1cccc(C)c1NC(=O)O[C@H]1[C@H](OC(=O)Nc2ccccc2)[C@H](OC(=O)Nc2ccccc2)[C@@H](OC)O[C@@H]1CO,0.367
14,CC(C)NC(=O)[C@@]1(Cc2ccccc2I)c2ccccc2C(=O)N(Cc2ccccc2C(F)(F)F)[C@H]1c1ccc(CO)cc1,0.0273
15,COCCCNC(=O)[C@@]1(Cc2ccccc2CN=[N+]=[N-])N=C(c2ccc(OCCCO)cc2)O[C@H]1c1ccccc1N=[N+]=[N-],0.706
16,C=C(C)[C@@H]1CC=C(C(O)C2C=CC3C(=O)N(C4CCCCC4)C(=O)C3N2Nc2ccc(OC)cc2)CC1 (stereo partly specified),1.37
17,C=CCC(OC(C)=O)[C@@H]1[C@@H](N(Cc2ccc(-c3ccccc3)cc2)C(=O)Cc2ccc(OC)cc2)c2cc(OCCCO)ccc2N1C(=O)c1ccc(-c2ccccc2)cc1 (stereo partly specified),-0.0062
18,CC(C)=CCCC(C)=CC(O)C1C=CC2C(=O)N(c3ccccc3)C(=O)C2N1Nc1ccc([N+](=O)[O-])cc1 (stereo unspecified),0.996
